Laboratory results from PubChem BioAssay AID1347419 (Sanford-Burnham Center for Chemical Genomics, 2020).
Among all 99,000 compounds or so, about 820 (0.83%) were called active.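 The calls were made as follows: active = Z-score of -3 or lower, scaled per plate to the spread of control and sample wells; inactive = z-score above -3.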 Many of the other results were omitted from the sample, so actives are more common in it than they were.

Target: Protein-tyrosine kinase 2-beta (Homo sapiens) (UniProt Q14289)
Assay: antagonists of Pyk2 self-association, primary screen, Q293 cells, FERM NanoBiT luminescence, HTS (AID 1347419);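 also: the deposit names both 25 µM and 10 µM; negative z-score means lost luminescence so less FERM oligomerization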
Design: dose or concentration left out as unconfirmed
Conditions: stronger effect = lower value

Chain of Protein-tyrosine kinase 2-beta (Homo sapiens) (Q14289 whole entry, looked up): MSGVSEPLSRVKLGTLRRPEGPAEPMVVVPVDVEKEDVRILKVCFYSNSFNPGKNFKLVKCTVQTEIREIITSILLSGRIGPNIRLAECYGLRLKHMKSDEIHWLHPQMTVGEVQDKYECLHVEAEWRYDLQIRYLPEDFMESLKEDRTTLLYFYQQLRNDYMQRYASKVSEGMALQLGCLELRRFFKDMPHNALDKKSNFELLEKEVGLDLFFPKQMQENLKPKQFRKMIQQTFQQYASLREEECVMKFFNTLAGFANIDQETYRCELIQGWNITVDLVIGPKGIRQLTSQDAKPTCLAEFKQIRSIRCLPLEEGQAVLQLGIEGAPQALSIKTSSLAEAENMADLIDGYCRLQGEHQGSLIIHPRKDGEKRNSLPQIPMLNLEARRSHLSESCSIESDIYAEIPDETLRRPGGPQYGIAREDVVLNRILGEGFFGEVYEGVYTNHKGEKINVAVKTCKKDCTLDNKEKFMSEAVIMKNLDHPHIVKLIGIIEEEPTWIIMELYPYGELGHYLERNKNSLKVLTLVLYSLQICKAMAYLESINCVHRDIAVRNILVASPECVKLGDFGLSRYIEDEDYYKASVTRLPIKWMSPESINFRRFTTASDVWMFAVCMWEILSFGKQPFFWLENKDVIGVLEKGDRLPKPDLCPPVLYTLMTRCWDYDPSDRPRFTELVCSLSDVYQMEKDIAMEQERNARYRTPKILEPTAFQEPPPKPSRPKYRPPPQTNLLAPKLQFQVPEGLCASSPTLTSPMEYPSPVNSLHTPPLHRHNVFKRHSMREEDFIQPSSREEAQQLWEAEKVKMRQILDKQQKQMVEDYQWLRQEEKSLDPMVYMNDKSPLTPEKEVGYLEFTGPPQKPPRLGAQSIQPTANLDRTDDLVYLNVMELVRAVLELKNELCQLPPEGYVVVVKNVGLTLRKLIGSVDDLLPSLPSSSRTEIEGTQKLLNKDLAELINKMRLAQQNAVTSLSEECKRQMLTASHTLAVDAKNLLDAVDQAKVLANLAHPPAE

SMILES | z-score
CN(C)c1ccc(/C=C2\CC3C4CC=C5CC(O)CCC5(C)C4CCC3(C)C2=O)cc1 (stereo not given) | -0.08 (inactive)
CCC(=NCCc1ccccc1)c1c(O)n(C2CCCCC2)c(=O)[nH]c1=O | -3.36 (active)
O=C(COC(=O)c1ccccc1)Nc1ccc(Cl)cc1C(=O)c1ccccc1 | 0.02 (inactive)
CCC(=NCc1ccco1)c1c(O)n(Cc2ccccc2)c(=O)[nH]c1=O | -0.23 (inactive)
CC(=O)c1c(O)n(C2CCCCCC2)c(=O)[nH]c1=O | 0.12 (inactive)
